The source made the active and inactive calls.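 Rule for the calls: active = cell event count below 40, meaning activity score above 60 where score is 100 minus count; inactive = the rest.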
Assay: cytotoxicity in LNCaP prostate cells – cell-based, cell event count, single point, cytotoxicity control for prostate differentiation activator project, confirmation (AID 1076);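 note: counts scatter-gated live cells after medium removal discards detached dead cells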
Conditions: LNCaP cell loss, flow cytometry event count, 4 d, stronger effect = lower value

Row | SMILES | cell event count (at 100 µM) | cell event count (event count, at 10 µM)
1 | Cc1cc(NC(=O)CSc2nnc(Cn3c(=O)sc4ccccc43)n2-c2ccccc2C)no1 | 200 (inactive) | 121
2 | CCOc1ccc(OCC)c(NC(=O)C2CCCN(S(=O)(=O)c3c(C)noc3C)C2)c1 (centres undefined) | 187 (inactive) | 260
3 | CCOC(=O)c1[nH]c(C)c(C(=O)NC2CCCCCC2)c1C | 63 (inactive) | 112
4 | COC(=O)c1ccccc1NC(=O)CN1CCC(n2nnc3cc(F)ccc32)CC1 | 174 (inactive) | 112
5 | O=S(=O)(Nc1cccc2ncccc12)c1cccs1 | 42 (inactive) | 78.5
6 | Cc1ccccc1-c1nc(CN2CCC(C(=O)N3CCN(c4ccccn4)CC3)CC2)c(C)o1 | 73 (inactive) | 190
7 | CCCS(=O)(=O)N1CCCC(C(=O)NCCCN2CCN(c3ccc(F)cc3)CC2)C1 (centres undefined) | 49 (inactive) | 47
8 | Cc1oc(-c2ccc(Cl)cc2)nc1CN1CCC(C(=O)NCc2ccco2)CC1 | 178 (inactive) | 174
9 | Cn1c(C(=O)NCCCN2CCN(c3cccc(Cl)c3)CC2)cc2c(=O)n(C)c3ccccc3c21 | 46 (inactive) | 251
10 | COC(=O)CN1CCN(C(=O)c2ccc(F)cc2)c2ccccc2C1 | 112 (inactive) | 157
11 | N#CC(C(=O)c1ccco1)c1ccccn1 (centres undefined) | 40 (active) | 40.5
12 | CCOC(=O)c1cc2c(=O)n3ccccc3nc2n(CCCOC)c1=NC(=O)c1cccnc1 | 223 (inactive) | 144
13 | COc1ccc(C)cc1NC(=O)CCC(=O)Nc1ccc2nc(N3CCN(C)CC3)cc(C)c2c1 | 19 (inactive) | 369
14 | COc1ccc(CCn2c(=N)c(C(=O)NCc3ccco3)cc3c(=O)n4ccccc4nc32)cc1 | 32 (inactive) | 225
15 | Cc1cccc(N2CCN(C(=O)CCNC(=O)Cn3ccc4ccccc4c3=O)CC2)c1C | 8 (inactive) | 246
16 | COc1cccc(-c2cc(C(=O)N3CCCc4ccccc43)no2)c1 | 9 (inactive) | 336
17 | COC(=O)Nc1sccc1C(=O)Nc1sccc1C(=O)OC | 144 (inactive) | 182
18 | O=C(Nc1c(C(=O)N2CCOCC2)cnn1-c1ccccc1)c1ccco1 | 201 (inactive) | 124
19 | CCN1CCCC1CNC(=O)C1CCN(Cc2nc(-c3cccc(Br)c3)oc2C)CC1 (centres undefined) | 16 (inactive) | 78

Row | SMILES | cell event count (at 100 µM) | cell event count (event count, at 10 µM)
20 | Cc1nn(Cc2ccc(F)cc2)c(C)c1NC(=O)c1cc(-c2ccc3c(c2)OCO3)on1 | 105 (inactive) | 276
21 | COc1ccc(N2CCN(CCCNC(=O)c3cc4sccc4n3C)CC2)cc1 | 161 (inactive) | 251
22 | COCCNC(=O)CC(NS(=O)(=O)c1ccc(NC(C)=O)cc1)C(C)C (centres undefined) | 79 (inactive) | 62
23 | C=CCn1c(=N)n(CC(O)COc2ccccc2OC)c2ccccc21 (centres undefined) | 29 (inactive) | 94
24 | Cc1cc(=O)oc(C)c1C(=O)NCCCN1CCN(c2ccc(F)cc2)CC1 | 236 (inactive) | 100
25 | CCCc1cc(-c2n[nH]c(C)c2-c2ccc(C(=O)OCC)o2)c(O)cc1O | 7 (active) | 71
26 | CCN1CCN(c2ncc(C(=O)Nc3cc(Cl)c(OC)cc3OC)c3ccccc23)CC1 | 41 (inactive) | 301
27 | CN(CCNC(=O)C1CC(=O)N(c2ccc(F)c(Cl)c2)C1)Cc1ccccc1 (centres undefined) | 79 (inactive) | 202
28 | CCN(CC)CCCNC(=O)c1cc(-c2cccc(Cl)c2)on1 | 170 (inactive) | 376
29 | CCc1ccc(-c2nc(CN3CCC(C(=O)NCCc4ccc(OC)c(OC)c4)CC3)c(C)o2)cc1 | 17 (inactive) | 204
30 | CC1CCCCN1CCNC(=O)c1cc2c(-c3ccccc3F)nn(C)c2s1 (centres undefined) | 255 (inactive) | 384
31 | CCOc1cccc2cc(-c3cn4cc(C)ccc4n3)c(=O)oc12 | 267 (inactive) | 300
32 | Nc1ccc(-c2nc3c(Cl)c(N)ccc3[nH]2)cc1 | 183 (inactive) | 206
33 | Cc1ccc(-n2c(SCC(=O)Nc3nccs3)nc3c(c2=O)SCC3)cc1 | 83 (inactive) | 282
34 | Cn1nc(-c2ccc(Cl)cc2)c2cc(C(=O)NCCCN3CCCC3)sc21 | 19 (inactive) | 104
35 | CN1C(=O)c2ccc(S(=O)(=O)c3ccc(C(=O)O)cc3)cc2C1=O | 195 (inactive) | 166
36 | Cc1cc(NC(=O)c2noc3c2CCc2ccccc2-3)n(-c2ccccc2)n1 | 146 (inactive) | 367
37 | COc1ccc(Cl)c(N2CCN(CCCNC(=O)Nc3ccc(C)cc3)CC2)c1 | 19 (inactive) | 128
